The results in this text go back to PubChem BioAssay.

Inconclusive results are not listed. The source made the active and inactive calls.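 Rule for the calls, unless noted: active = fitted half-maximal concentration within 10 nM to 100 µM, steepness 0.5 to 2, significant signal drop, low assay interference; inactive = the rest.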

Test [1] concerns the target GTPase HRas (Homo sapiens) (UniProt P01112). In words: inhibitors of GTP binding to wildtype Ras, dose response, biochemical, multiplex bead flow cytometry (AID 1335). To be noted: bead-based flow cytometry, Bodipy-GTP binding to GST-Ras; at 100 µM (top of the series). (In general: In flow cytometry, cells or beads pass a laser one at a time.)
The nature of test [2]: yeast TOR pathway RPL19A-GFP modulators, primary screen, cell-based, S. cerevisiae, multiplex flow cytometry (AID 1862; in the data active = percent of DMSO control GFP below about 86%;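 note: lower values mimic rapamycin by blocking the RPL19A rise seen in DMSO cells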). To be noted: S. cerevisiae RPL19A-GFP strain, flow cytometry fluorescence, 3 h; at 10 µM; stronger effect = lower value.
Test [3] is described as follows: modulators of MEP2-GFP levels in yeast, primary screen, S. cerevisiae, multiplex flow cytometry (AID 1867;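 active = GFP response, as percent of the DMSO control, above the screen-wide mean plus 3 SD, about 139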;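 note: median GFP channel fluorescence of barcode-gated MEP2-GFP cells measured by flow cytometry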). To be noted: S. cerevisiae MEP2-GFP strain, 3 h, at 10 µM, stronger effect = higher value.
A short description of test [4]: modulators of CIT2-GFP expression in yeast, primary screen, S. cerevisiae, GFP fusion, multiplex flow cytometry (AID 1870;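 active = percent response above a set limit, the screen-wide mean plus 3 SD, cut at about 130% in these data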;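 note: barcoded CIT2-GFP strain pooled with four other GFP strains with rapamycin as positive control; median GFP fluorescence per well over plate mean of DMSO wells so 100% = DMSO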). Conditions: 3 h, at 10 µM, stronger effect = higher value.
Test [5] can be described thus: modulators of LAP4-GFP expression in yeast, primary screen, S. cerevisiae, multiplex flow cytometry (AID 1873;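 active = GFP signal, as percent of the solvent control, above the screen mean plus 3 SD, about 149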). Conditions: 3 h, at 10 µM, stronger effect = higher value.
The nature of test [6]: modulators of AGP1-GFP expression in yeast TOR pathway, primary screen, cell-based, multiplex flow cytometry, S. cerevisiae (AID 1887;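 active = GFP signal above the screen-wide mean plus 3 SD, that is over about 124.5% of the solvent control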;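 note: AGP1-GFP fusion strain of S. cerevisiae within a five-strain barcoded multiplex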). To be noted: 3 h, at 10 µM, stronger effect = higher value.
Test [7] in a line: inhibitors of CD8+ T cell-vesicle binding, pilot screen, LFA-1/ICAM-1 modulator project, MLPCN validation set, flow cytometry (AID 2523;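 active = response below a set limit, under 55% cells CD8-positive and vesicle-bound, and CD8 cells' 90th-percentile brightness under 279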;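 for vesicle binding response: mean PE anti-B7-1 fluorescence of CD8+ cells relative to row control; 100% = QL9-loaded vesicles with DMSO vehicle in the same plate row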). Conditions: 2C mouse CD8+ T cells, at 7 µM, stronger effect = lower value; double positive events: measured here: CD8+/vesicle+ event percentage.
Test [8] concerns the target Integrin beta-1 (Homo sapiens) + Integrin alpha-4 (Homo sapiens) (UniProt P13612+P05556). The experiment in a line: inhibition of HUTS-21 binding to VLA-4, pilot screen, VLA-4 allosteric modulator project, U937 cells, HUTS-21 mAb, flow cytometry, validation set (AID 2674;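 active = inhibition above 50%, about 3 SD of the validation set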;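 note: antibody binding induced by the VLA-4 ligand LDV present at three times its Kd; 0% = LDV ligand with antibody and no compound and 100% = antibody without LDV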). Conditions: HUTS-21 LIBS mAb binding, at 6.7 µM, stronger effect = higher value.
The nature of test [9]: superoxide lowering in aged yeast cells, pilot screen, validation compound set (AID 2706;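 active = superoxide response below 65% of plate, a cut near 3 SD across the whole screen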;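 note: yeast exposed to compound for one week at 30 degrees C before staining; 100% = mean of all compound wells on the same plate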). To be noted: S. cerevisiae aging, superoxide DHE fluorescence; at 10 µM; stronger effect = lower value.
Test [10] has as its target Beta-adrenergic receptor kinase 1 (Homo sapiens) (UniProt P25098). In words: GRK2 binders displacing RNA aptamer, biochemical, validation, human GRK2, bead flow cytometry (AID 488806;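 active = aptamer binding inhibition above 30%, about 3 SD of noise from non-fluorescent compounds; inactive = inhibition at or below 30%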). Conditions: bead-bound GRK2, FAM-aptamer displacement, at 10 µM, stronger effect = higher value.
Test [11] concerns the target Beta-2 adrenergic receptor (Homo sapiens) (UniProt P07550). In words: beta2AR agonists driving receptor internalization, pilot screen, cell-based, FAP fluorogen, flow cytometry, validation set (AID 504459;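 active = percent response above 42, roughly 3 SD of non-fluorescent test compounds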;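 note: agonist-driven loss of surface beta2AR via internalization measured by FAP dye flow cytometry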). To be noted: Am2.2-beta2AR cells, FAP surface receptor flow cytometry; at 10 µM; stronger effect = higher value.
Test [12] in a line: yeast V-ATPase proton transport modulators, S. cerevisiae, pHLuorin, HTS validation (AID 504600; in the data active = response above about 15%;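 note: plate controls were DMSO for no effect and reference compound for full effect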). Conditions: S. cerevisiae pHLuorin cytosolic pH, at 10 µM, stronger effect = higher value.
The subject of test [13] is anti-desmoglein-3 scFv antibody binding to human DSG3. The experiment in a line: inhibitors of anti-DSG3 scFv binding to DSG3, pilot screen, biochemical, validation compound set, bead-based, flow cytometry (AID 588368;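 active = binding below the plate cutoff, the plate median minus 3 SD, with a reading above zero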;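 note: signal is the median channel fluorescence of bead-bound GFP antibody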). To be noted: Protein G beads, DSG3-Fc, scFv-GFP binding, at 10 µM, stronger effect = lower value.
The test system of test [14] is Botulinum neurotoxin type F light chain protease (Clostridium botulinum). In words: Botulinum neurotoxin type F light chain protease inhibition, multiplex microsphere flow cytometry, validation set (AID 588459; call rule not given here). To be noted: multiplex microsphere protease substrate cleavage assay, at 10 µM, stronger effect = higher value.
Test [15] addresses Botulinum neurotoxin type A (Clostridium botulinum) (UniProt P0DPI0). The experiment in a line: BoNT/A light chain protease inhibitors, biochemical, multiplex microsphere flow cytometry, validation set (AID 588460; call rule not given here). To be noted: at 10 µM, stronger effect = higher value.
For test [16], the target named is Lethal factor (Bacillus anthracis) (UniProt P15917). In words: Lethal factor protease inhibitors, Bacillus anthracis, multiplex microsphere cleavage assay, validation set (AID 588461; call rule not given here). To be noted: flow cytometry, at 10 µM, stronger effect = higher value.
Test [17] can be described thus: inhibitors of fungal efflux pumps CDR1, CDR2, MDR1, pilot screen, validation compound set, multiplex, phenotypic (AID 588506;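 active = efflux inhibition above 0.42, the validation set average plus 4 SD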;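 note: Nile Red retained in cells so higher fluorescence means more efflux inhibition; 0 = negative control wells and 1 = enniatin B 25 µM full block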). Conditions: S. cerevisiae pump-expressing triplex, Nile Red efflux flow cytometry; at 10 µM; stronger effect = higher value.
For test [18], the target named is ATP-binding cassette sub-family B member 6 (Homo sapiens) (UniProt Q9NP58). In words: ABCB6 transporter inhibitors, pilot screen, K562-ABCB6 cells, flow cytometry, validation set (AID 588550;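 active = inhibition above the screen-wide mean plus 3 SD, about 51%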;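 note: 0% = DMSO wells and 100% = benzethonium chloride 70 µM positive control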). Conditions: K562-ABCB6 porphyrin accumulation, 1 h, at 10 µM, stronger effect = higher value.
Test [19] in a line: promoters of myeloid differentiation in arrested cells, primary screen, cell-based, GFP/MAC1 double positive, flow cytometry, validation set (AID 588685;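 active = differentiation response of at least 50%, scaled between solvent and reference control, from cells with both markers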;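 note: compound exposure lasts four days before antibody staining and flow analysis; 0% = DMSO wells and 100% = 5 µM fulvestrant positive control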). Conditions: ER-HoxA9 marrow cells, stronger effect = higher value.
Test [20] has as its target AP-2 complex subunit beta (Homo sapiens) (UniProt P63010). In words: inhibitors of arrestin peptide binding to AP2, pilot screen, biochemical, validation set, GST-AP2 beads, flow cytometry (AID 504541;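 active = inhibition above 54%, about 3 SD of non-fluorescent compounds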;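 note: AP2 carries R879A mutation and is captured from E. coli lysate; bead-bound FITC arrestin peptide fluorescence measuring arrestin peptide binding to AP2; 0% = DMSO wells and 100% = excess unlabeled arrestin peptide control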). To be noted: FITC arrestin peptide, at 10 µM, stronger effect = higher value.

Sequence of Integrin beta-1 (Homo sapiens) + Integrin alpha-4 (Homo sapiens) (P05556 whole entry, looked up): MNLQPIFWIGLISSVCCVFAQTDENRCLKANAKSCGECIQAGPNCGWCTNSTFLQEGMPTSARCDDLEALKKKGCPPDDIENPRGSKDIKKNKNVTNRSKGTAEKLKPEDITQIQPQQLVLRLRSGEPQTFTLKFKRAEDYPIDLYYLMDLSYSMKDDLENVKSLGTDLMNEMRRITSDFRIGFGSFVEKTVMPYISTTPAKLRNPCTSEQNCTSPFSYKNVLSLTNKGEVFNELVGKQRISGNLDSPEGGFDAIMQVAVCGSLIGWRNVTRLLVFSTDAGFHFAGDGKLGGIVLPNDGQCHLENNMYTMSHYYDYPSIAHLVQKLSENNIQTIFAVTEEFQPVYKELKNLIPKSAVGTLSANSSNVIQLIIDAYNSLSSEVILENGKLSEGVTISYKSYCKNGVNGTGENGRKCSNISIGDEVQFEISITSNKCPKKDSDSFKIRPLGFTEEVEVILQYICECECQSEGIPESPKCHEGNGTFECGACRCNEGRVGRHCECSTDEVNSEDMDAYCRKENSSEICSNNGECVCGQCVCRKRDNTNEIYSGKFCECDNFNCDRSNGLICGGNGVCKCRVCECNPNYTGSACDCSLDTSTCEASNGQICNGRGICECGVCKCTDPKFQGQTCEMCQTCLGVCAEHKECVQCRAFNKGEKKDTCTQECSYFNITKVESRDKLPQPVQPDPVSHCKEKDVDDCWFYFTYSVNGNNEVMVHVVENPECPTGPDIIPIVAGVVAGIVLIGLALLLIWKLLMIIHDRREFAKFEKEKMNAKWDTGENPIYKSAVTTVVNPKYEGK
Sequence of Integrin beta-1 (Homo sapiens) + Integrin alpha-4 (Homo sapiens) (P13612 whole entry, looked up): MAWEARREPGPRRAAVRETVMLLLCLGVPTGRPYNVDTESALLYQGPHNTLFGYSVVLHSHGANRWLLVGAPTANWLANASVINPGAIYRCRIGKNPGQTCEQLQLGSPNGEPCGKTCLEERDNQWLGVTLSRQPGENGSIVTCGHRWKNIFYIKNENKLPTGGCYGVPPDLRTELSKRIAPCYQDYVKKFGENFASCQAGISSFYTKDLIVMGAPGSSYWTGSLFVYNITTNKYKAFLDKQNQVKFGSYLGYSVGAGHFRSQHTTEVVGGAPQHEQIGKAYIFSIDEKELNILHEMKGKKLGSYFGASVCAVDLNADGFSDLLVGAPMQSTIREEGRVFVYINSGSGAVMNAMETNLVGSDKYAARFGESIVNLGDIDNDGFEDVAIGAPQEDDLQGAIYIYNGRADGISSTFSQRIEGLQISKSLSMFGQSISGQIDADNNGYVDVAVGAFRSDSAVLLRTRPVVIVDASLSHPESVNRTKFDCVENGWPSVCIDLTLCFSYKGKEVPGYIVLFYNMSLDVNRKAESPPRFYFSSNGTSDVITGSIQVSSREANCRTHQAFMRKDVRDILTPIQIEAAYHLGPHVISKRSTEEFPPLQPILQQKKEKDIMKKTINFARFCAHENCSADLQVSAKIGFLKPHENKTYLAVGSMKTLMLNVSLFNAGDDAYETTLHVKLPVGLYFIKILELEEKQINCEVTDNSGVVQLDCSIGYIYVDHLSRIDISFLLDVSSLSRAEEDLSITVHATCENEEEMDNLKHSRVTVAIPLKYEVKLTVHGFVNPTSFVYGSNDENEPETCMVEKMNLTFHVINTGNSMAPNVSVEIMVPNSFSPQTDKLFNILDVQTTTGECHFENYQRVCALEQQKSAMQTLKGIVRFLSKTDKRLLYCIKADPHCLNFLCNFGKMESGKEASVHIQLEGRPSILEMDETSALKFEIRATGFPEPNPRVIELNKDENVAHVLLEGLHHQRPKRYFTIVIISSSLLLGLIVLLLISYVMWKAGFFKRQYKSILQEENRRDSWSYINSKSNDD
Sequence of Botulinum neurotoxin type A (Clostridium botulinum) (P0DPI0 whole entry, looked up): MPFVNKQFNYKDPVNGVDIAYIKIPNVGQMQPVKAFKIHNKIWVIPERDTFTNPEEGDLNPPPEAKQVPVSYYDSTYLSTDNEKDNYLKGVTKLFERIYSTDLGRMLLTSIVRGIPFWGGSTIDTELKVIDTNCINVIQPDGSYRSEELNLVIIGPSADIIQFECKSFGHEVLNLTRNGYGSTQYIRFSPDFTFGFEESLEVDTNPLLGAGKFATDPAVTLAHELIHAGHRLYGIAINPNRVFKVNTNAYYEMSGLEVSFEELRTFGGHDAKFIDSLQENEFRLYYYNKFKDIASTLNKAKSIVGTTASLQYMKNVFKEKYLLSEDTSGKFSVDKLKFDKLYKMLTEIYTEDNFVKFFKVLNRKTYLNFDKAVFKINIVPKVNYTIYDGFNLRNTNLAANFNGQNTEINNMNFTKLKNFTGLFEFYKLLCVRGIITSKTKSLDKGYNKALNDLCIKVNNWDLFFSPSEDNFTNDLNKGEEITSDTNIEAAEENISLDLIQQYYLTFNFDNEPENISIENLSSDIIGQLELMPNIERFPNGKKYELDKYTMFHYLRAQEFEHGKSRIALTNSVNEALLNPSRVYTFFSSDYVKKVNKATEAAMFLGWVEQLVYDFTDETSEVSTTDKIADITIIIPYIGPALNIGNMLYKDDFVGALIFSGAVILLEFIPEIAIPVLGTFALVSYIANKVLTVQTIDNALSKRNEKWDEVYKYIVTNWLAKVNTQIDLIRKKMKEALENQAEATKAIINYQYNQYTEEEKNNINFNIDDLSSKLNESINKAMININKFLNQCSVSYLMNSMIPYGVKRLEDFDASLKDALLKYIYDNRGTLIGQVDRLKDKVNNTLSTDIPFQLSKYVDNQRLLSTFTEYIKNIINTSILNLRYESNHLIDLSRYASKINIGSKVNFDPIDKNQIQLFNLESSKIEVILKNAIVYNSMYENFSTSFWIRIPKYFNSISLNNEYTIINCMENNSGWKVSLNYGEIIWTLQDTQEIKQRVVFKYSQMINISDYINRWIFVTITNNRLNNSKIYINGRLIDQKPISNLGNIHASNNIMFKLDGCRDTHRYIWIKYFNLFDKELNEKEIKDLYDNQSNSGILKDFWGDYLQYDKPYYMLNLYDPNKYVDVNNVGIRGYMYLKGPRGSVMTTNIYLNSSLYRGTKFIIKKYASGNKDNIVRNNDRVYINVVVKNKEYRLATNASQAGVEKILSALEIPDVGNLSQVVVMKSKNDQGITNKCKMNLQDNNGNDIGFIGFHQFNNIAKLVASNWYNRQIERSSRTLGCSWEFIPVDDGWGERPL
Sequence of GTPase HRas (Homo sapiens) (P01112 whole entry, looked up): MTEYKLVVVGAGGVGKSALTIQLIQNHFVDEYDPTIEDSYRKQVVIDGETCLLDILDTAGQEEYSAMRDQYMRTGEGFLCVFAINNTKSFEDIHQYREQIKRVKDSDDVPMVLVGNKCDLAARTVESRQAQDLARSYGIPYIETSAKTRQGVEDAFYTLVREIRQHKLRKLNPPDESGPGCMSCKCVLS
Sequence of Beta-adrenergic receptor kinase 1 (Homo sapiens) (P25098 whole entry, looked up): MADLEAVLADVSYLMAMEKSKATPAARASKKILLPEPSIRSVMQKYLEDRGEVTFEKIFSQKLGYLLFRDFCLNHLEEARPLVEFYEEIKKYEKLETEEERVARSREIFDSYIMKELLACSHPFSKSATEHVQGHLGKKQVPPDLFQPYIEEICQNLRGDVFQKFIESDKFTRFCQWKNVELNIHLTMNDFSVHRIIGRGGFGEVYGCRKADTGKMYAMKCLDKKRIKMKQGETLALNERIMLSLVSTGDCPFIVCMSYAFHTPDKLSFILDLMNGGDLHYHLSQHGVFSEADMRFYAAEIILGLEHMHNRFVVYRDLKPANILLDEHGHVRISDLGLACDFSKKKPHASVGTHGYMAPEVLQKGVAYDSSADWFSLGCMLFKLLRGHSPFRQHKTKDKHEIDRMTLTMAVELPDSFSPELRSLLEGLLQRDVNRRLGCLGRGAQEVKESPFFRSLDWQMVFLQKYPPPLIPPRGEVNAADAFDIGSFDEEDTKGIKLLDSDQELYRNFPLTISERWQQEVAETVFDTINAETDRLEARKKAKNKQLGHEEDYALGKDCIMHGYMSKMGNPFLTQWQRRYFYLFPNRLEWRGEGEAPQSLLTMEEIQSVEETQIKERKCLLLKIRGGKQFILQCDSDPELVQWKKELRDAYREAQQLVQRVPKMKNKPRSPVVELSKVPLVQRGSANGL
Sequence of Beta-2 adrenergic receptor (Homo sapiens) (P07550 whole entry, looked up): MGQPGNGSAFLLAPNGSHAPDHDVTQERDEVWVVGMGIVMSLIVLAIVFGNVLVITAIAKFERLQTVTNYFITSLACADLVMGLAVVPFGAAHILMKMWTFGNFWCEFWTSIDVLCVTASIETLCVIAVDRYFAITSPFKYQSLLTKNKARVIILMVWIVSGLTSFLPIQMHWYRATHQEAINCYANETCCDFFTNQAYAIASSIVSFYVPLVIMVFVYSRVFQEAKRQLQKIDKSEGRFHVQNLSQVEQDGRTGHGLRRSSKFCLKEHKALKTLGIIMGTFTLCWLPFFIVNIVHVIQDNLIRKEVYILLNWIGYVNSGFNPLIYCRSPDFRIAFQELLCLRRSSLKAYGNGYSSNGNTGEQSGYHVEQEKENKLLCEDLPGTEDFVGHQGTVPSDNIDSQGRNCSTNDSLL

For `Cc1ccccc1OCCCn1cc(C(=O)O)c2ccccc21`, the GTP binding, percent of control in test [1] was 92.4%.
On the same count and under the same terms, to `O=C1CN=C(c2ccccc2)c2cc(Br)ccc2N1Cc1cc(=O)n2ccccc2n1` belongs 64.5%; to `CC(Oc1ccc(-c2ccccc2)cc1)C(=O)O` (centres undefined), 172%.
In general, inhibition refers to the change of the read-out against control, counted positive when it falls. For the compound `O=C1C(=O)c2ccccc2-c2ccccc21`, the percent of DMSO control GFP in test [2] was 73.2% (active). Besides, the values for the GFP response vs DMSO in test [3] and in test [5] were 126% (inactive) and 60.6% (inactive), respectively. For the same compound, the percent response of DMSO control in test [4] is 92.9% (inactive). Also, in [6], the GFP response, % of DMSO is 36.3% (inactive). The same compound gave a double positive events in test [7] of 61.3%. Besides, the vesicle binding response in test [7] is 176% (inactive). Besides, the inhibition in test [8] was -0.43% (inactive); in test [14], 5.3% (inactive); in [15] it was 0.6% (inactive); in test [16], -4.7% (inactive); in test [18] it was -64% (inactive). Also, the superoxide response (% of plate) in test [9] was 83% (inactive). For the same compound, the aptamer binding inhibition in test [10] was 67% (active). The response in [11] is 112% (active); in test [12], 0.26% (inactive). Moreover, the binding (% of control) in test [13] is 98.9% (inactive). In addition, the efflux inhibition (fraction of control) in [17] is 2.06 (active). In addition, in test [19], the differentiation response was 100% (active).
Turning to `O=C1CN=C(c2ccccc2F)c2cc(Cl)ccc2N1`, the percent of DMSO control GFP in test [2] is 90.9% (inactive). The GFP response vs DMSO in [3] is 147% (active); in test [5], 78.7% (inactive). Besides, the percent response of DMSO control in test [4] was 95.2% (inactive). In test [6], the GFP response, % of DMSO was 88% (inactive). Besides, the double positive events in [7] is 67.2%. The vesicle binding response in test [7] is 272% (inactive). For the same compound, the inhibition is 1.61% (inactive) in test [8]; 43.2% (inactive) in [20]; 3.7% (inactive) in test [14]; 0.4% (inactive) in [15]; 1.5% (inactive) in [16]; 14% (inactive) in [18]. The superoxide response (% of plate) in test [9] is 98.6% (inactive). Besides, in test [10], the aptamer binding inhibition was -3% (inactive). Besides, the response in [11] is -21.4% (inactive); in test [12] it was -7.23% (inactive). Moreover, the binding (% of control) in test [13] is 94.8% (inactive). Also, in [17], the efflux inhibition (fraction of control) is 0.27 (inactive). In addition, in test [19], the differentiation response was 11.5% (inactive).
As to `O=C(O)c1cn(Cc2ccccc2Cl)c2ccccc12`, the GTP binding, percent of control in test [1] was found to be 82.2%.
Take `COCCCn1c(N)c(C(=O)Nc2sc3c(c2C(=O)OC)CCCC3)c2nc3ccccc3nc21`: the GTP binding, percent of control in test [1] was determined as 51.7%.
Same read-out and setting: next, `Cc1sc(-n2c(C)cc(C=C3C(=O)NC(=O)NC3=O)c2C)c(C#N)c1C`: 68.9%; `O=C1NC(=S)N(Cc2ccco2)C(=O)/C1=C\c1cccs1`: 95.1%; `Cc1cc(C)cc(N2C(=O)NC(=O)/C(=C\C=C\c3ccco3)C2=O)c1`: 83.8%.
Consider `CCn1nc(/C=C/c2ccccc2)nc2c(=O)n(C)c(=O)nc1-2`, for which the GTP binding, percent of control in [1] was 76.7%.
Compound `CCOc1ccc(C2SCC(=O)Nc3c2c(C)nn3C2CCOC(C)(C)C2)cc1` (centres undefined) had a GTP binding, percent of control in [1] of 150%.
Take `C#C[C@]1(O)CC[C@H]2[C@@H]3CCC4=CC(=O)CC[C@]4(C)[C@H]3CC[C@@]21C`: in test [2], the percent of DMSO control GFP is 88.7% (inactive). Moreover, the figures for the GFP response vs DMSO in test [3] and in [5] were 140% (active) and 80.9% (inactive), respectively. Moreover, in test [4], the percent response of DMSO control was 106% (inactive). The GFP response, % of DMSO in [6] is 87.7% (inactive). The compound further returned a double positive events in test [7] of 64.1%. In addition, the vesicle binding response in test [7] is 255% (inactive). The inhibition in test [8] was 3.55% (inactive); in test [20] it was 14.2% (inactive); in [14], 2.5% (inactive); in test [15], -0.5% (inactive); in test [16], -1.2% (inactive); in test [18], 9% (inactive). Further, in [9], the superoxide response (% of plate) was 97.8% (inactive). For the same compound, the aptamer binding inhibition in test [10] is 1% (inactive). In addition, the figures for the response in [11] and in [12] were -8% (inactive) and -3.36% (inactive), respectively. For the same compound, the binding (% of control) in test [13] was 102% (inactive). Besides, in test [17], the efflux inhibition (fraction of control) is 0.3 (inactive). Besides, the differentiation response in test [19] was -0.82% (inactive).
